Assay [1] can be described thus: TOX21_p53_BLA_p2_viability: Viability Assessment in the Tox21 HCT-116 p53 Agonism Beta-lactamase Assay, Phase 2 (AID 2283591).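 Further: compound exposure lasted 16 h at 37 °C; actives lower the ATP signal meaning cytotoxicity.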 The method in brief:
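Cytotoxicity readout: CellTiter-Glo ATP luminescence, 30 min at room temperature, after the beta-lactamase read. Cells were HCT116 exposed 16 h at 37C to compounds pin-transferred at 217-fold dilution from DMSO stocks.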

The target of assay [2] is Cellular tumor antigen p53 (Homo sapiens) (UniProt P04637). Put plainly: TOX21_p53_BLA_p2_ratio: Tox21 HCT-116 p53 Agonism Beta-lactamase Assay, Ratio, Phase 2 (AID 2283592). The method in brief: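 Read-out is the blue/green (460/530 nm, 405 nm excitation) ratio after 2 h CCF4-AM loading, fitted as gain versus DMSO. Compounds, pinned at 217-fold dilution from DMSO stocks, stayed 16 h on HCT-116 beta-lactamase reporter cells seeded 5 h earlier.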

Assay [3] has the same target. Put plainly: TOX21_p53_BLA_p3_ratio: Tox21 HCT-116 p53 Agonism Beta-lactamase Assay, Ratio, Phase 3 (AID 2283596). In outline: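 Cells were seeded at 4000/well, rested 5 h at 37C, then dosed with DMSO compound solutions (217-fold dilution) for 16 h. CCF4-AM substrate was loaded for 2 h at room temperature, and the 460/530 nm emission ratio was fitted for gain of signal versus DMSO.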

For assay [4] the target is unchanged. Put plainly: TOX21_p53_BLA_p5_ratio: Tox21 HCT-116 p53 Agonism Beta-lactamase Assay, Ratio, Phase 5 (AID 2283599). In outline:
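Beta-lactamase reporter ratio (blue 460 nm over green 530 nm, 405 nm excitation) after 2 h CCF4-AM loading, in HCT-116 cells exposed 16 h at 37 C to compounds pinned at 217-fold dilution. Increases relative to DMSO baseline scored.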

For assay [5] the target is unchanged. The assay can be described thus: TOX21_p53_BLA_p4_ratio: Tox21 HCT-116 p53 Agonism Beta-lactamase Assay, Ratio, Phase 4 (AID 2283601). In outline:
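Signal is the blue/green (460nm/530nm) ratio of cleaved versus uncleaved CCF4-AM substrate, read after 2 h substrate loading. Cells were HCT116 carrying the p53-responsive beta-lactamase reporter, dosed 16 h at 37C, 5% CO2; CellTiter-Glo measured in parallel.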

Assay [6] can be described thus: Tanguay_ZF_120hpf_MORT_legacy: (Legacy) Oregon State University Tanguay Lab 120 Hour Post-fertilization zebrafish Assay for Mortality (AID 2283633). The method in brief:
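Static waterborne exposure from 6 to 120 hpf at 28C of single dechorionated wild-type (5D) embryos per well, 0.64% DMSO final. Death recorded present/absent by brightfield at 24 and 120 hpf.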

A short description of assay [7]: Tanguay_ZF_120hpf_YSE_legacy: (Legacy) Oregon State University Tanguay Lab 120 Hour Post-fertilization zebrafish Assay for Yolk Sac Edema (AID 2283634).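 On AC50: actives raise the incidence of yolk sac edema above the DMSO baseline.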 The method in brief:
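Presence or absence of yolk sac edema was recorded at 120 hpf in surviving larvae. These were wild-type Tropical 5D embryos, chorion removed at 4 hpf, held in static exposure at 28C from 6 hpf with 0.64% DMSO vehicle.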

A short description of assay [8]: Tanguay_ZF_120hpf_AXIS_legacy: (Legacy) Oregon State University Tanguay Lab 120 Hour Post-fertilization zebrafish Assay for Body Axis Malformation (AID 2283635).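 On AC50: potency for an increased fraction of larvae scored with body axis malformation.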 The method in brief:
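Binary scoring of axis defects at 120 hpf under brightfield, fitted positive versus DMSO. Tropical 5D embryos, chorion removed by pronase at 4 hpf, were singly exposed in sealed, dark plates at 28C from 6 hpf; DMSO 0.64% final.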

Assay [9] is described as follows: Tanguay_ZF_120hpf_EYE_legacy: (Legacy) Oregon State University Tanguay Lab 120 Hour Post-fertilization zebrafish Assay for Eye Malformation (AID 2283636).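 Further: binary presence or absence of eye malformation scored by brightfield in 120 hpf larvae.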 In outline: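 Binary brightfield scoring of eye defects at 120 hpf after static exposure from 6 hpf of single pronase-dechorionated wild-type embryos (28C, 0.64% DMSO). Non-mortality endpoints omitted where embryos died; fit vs DMSO.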

Assay [10] in a line: Tanguay_ZF_120hpf_JAW_legacy: (Legacy) Oregon State University Tanguay Lab 120 Hour Post-fertilization zebrafish Assay for Jaw Malformation (AID 2283638). In outline: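 Binary jaw-malformation call at 120 hpf by brightfield microscopy. Embryos (Tropical 5D strain, chorion removed at 4 hpf) were dosed statically at 6 hpf, one per well, at 28C with 0.64% DMSO. Embryos that died were not scored.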

The nature of assay [11]: Tanguay_ZF_120hpf_OTIC_legacy: (Legacy) Oregon State University Tanguay Lab 120 Hour Post-fertilization zebrafish Assay for Otic Vesicle Malformation (AID 2283639). In outline:
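Binary scoring of otic vesicle defects at 120 hpf in zebrafish (Tropical 5D) held under static exposure at 28C, sealed and shaded, with final DMSO 0.64%. Embryos dying by 24 or 120 hpf excluded; fitted positively against DMSO.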

Assay [12] is described as follows: Tanguay_ZF_120hpf_PE_legacy: (Legacy) Oregon State University Tanguay Lab 120 Hour Post-fertilization zebrafish Assay for Pericardial Edema (AID 2283640).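 On AC50: potency for increased incidence of pericardial edema versus DMSO baseline.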 In outline:
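Scoring was binary, by brightfield microscopy at 120 hpf, and skipped where mortality occurred. Wild-type embryos were kept under sealed, foil-covered static exposure at 28C in 0.64% (vol/vol) DMSO.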

Assay [13] in a line: Tanguay_ZF_120hpf_BRAI_legacy: (Legacy) Oregon State University Tanguay Lab 120 Hour Post-fertilization zebrafish Assay for Brain Malformation (AID 2283641). The method in brief:
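Binary brightfield scoring of brain malformation at 120 hpf in Tropical 5D larvae held under static exposure at 28C (0.64% v/v DMSO), non-mortality endpoints skipped if dead. Positive control: 5uM trimethyltin chloride; fit versus DMSO.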

Assay [14] in a line: Tanguay_ZF_120hpf_PFIN_legacy: (Legacy) Oregon State University Tanguay Lab 120 Hour Post-fertilization zebrafish Assay for Pectoral Fin Malformation (AID 2283648).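 Further: each larva judged yes or no for fin defect by brightfield with dead larvae skipped.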 The method in brief:
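Pectoral fin malformation was recorded as a binary endpoint at 120 hpf in wild-type Tropical 5D larvae, which had been dechorionated and exposed statically from 6 hpf at 28C in 0.64% DMSO. Dead embryos were excluded.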

The nature of assay [15]: Tanguay_ZF_120hpf_CFIN_legacy: (Legacy) Oregon State University Tanguay Lab 120 Hour Post-fertilization zebrafish Assay for Caudal Fin Malformation (AID 2283649). The method in brief: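 Binary brightfield scoring of caudal fin defects at 120 hpf after static, light-shielded exposure at 28C from 6 hpf. Tropical 5D embryos, chorion removed with pronase at 4 hpf, final DMSO 0.64%.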

A short description of assay [16]: TOX21_p53_BLA_p5_viability: Viability Assessment in the Tox21 HCT-116 p53 Agonism Beta-lactamase Assay, Phase 5 (AID 2283600). In outline: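 Viability came from CellTiter-Glo ATP luminescence, read after 30 min at room temperature. Before this, HCT-116 p53-bla cells (4000/well) had 16 hours of compound exposure at 37C, with DMSO stocks diluted 217-fold on transfer.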

Assay [17] can be described thus: Tanguay_ZF_120hpf_SOMI_legacy: (Legacy) Oregon State University Tanguay Lab 120 Hour Post-fertilization zebrafish Assay for Somite Malformation (AID 2283647). The method in brief: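 Binary somite-defect scoring at 120 hpf, omitted for embryos that died, in wild-type (Tropical 5D) zebrafish with chorion removed by pronase at 4 hpf; static exposure began 6 hpf, single embryos per well, 28C, 0.64% DMSO; fitted positive versus DMSO.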

Assay [18] can be described thus: TOX21_p53_BLA_p3_viability: Viability Assessment in the Tox21 HCT-116 p53 Agonism Beta-lactamase Assay, Phase 3 (AID 2283593).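 Further: cells exposed to compound for 16 h before reading.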 In outline:
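Cellular ATP was quantified by CellTiter-Glo luminescence, read after 30 min at room temperature. Beforehand, HCT116 cells (4000/well) received compound 5 h post-seeding, 217-fold diluted from DMSO, then incubated 16 h at 37C.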

The nature of assay [19]: TOX21_p53_BLA_p4_viability: Viability Assessment in the Tox21 HCT-116 p53 Agonism Beta-lactamase Assay, Phase 4 (AID 2283597).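 Further: hits lower the luminescence signal meaning cytotoxicity.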 In outline: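 Cytotoxicity as reduced cellular ATP (CellTiter-Glo luminescence, 30 min room temperature), measured in the same wells following the CCF4 FRET p53 reading. Human HCT-116 cells received compounds in DMSO (217-fold dilution) for 16 h.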

Assay [20] is described as follows: Tanguay_ZF_120hpf_SNOU_legacy: (Legacy) Oregon State University Tanguay Lab 120 Hour Post-fertilization zebrafish Assay for Snout Malformation (AID 2283637). In outline: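 Binary snout-malformation call at 120 hpf in wild-type 5D embryos, chorion removed by pronase, under static exposure from 6 hpf at 28C (0.64% DMSO). Embryos dying by 24 or 120 hpf excluded.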

Structures are written as SMILES. Results filed as inconclusive are left out. More than one record can exist for a structure, and the calls need not agree. Activity calls are given as the source filed them. How the source made its calls: active means hit-call score of the fitted dose curve at least 0.9, where 1 is the maximum; inconclusive means response in the unintended direction; inactive means score below 0.9.

Cellular tumor antigen p53 (Homo sapiens), sequence (P04637 whole entry, looked up): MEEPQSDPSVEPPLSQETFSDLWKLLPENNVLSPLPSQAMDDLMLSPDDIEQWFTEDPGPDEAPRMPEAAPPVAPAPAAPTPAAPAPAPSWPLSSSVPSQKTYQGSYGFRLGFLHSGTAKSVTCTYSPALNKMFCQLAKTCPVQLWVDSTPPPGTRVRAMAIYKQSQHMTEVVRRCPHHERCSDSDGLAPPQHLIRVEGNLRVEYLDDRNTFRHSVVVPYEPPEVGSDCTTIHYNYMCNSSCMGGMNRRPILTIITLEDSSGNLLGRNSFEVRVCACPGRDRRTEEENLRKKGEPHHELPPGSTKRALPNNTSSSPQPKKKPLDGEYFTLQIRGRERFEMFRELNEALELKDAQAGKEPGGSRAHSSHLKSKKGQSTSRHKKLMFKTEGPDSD

As to `c1ccc(N=Nc2ccccc2)cc1`, the call in [1], in [2], in assay [3], in assay [4], in assay [5] and in assay [6] was inactive. The compound was classed as inactive in [7], in [8], in assay [9], in assay [10], in assay [11] and in [12]. The compound was called inactive in assay [13], in [14] and in assay [15].

On to `[O-][Cl+]O`, for which the call in assay [1], in assay [2], in [4], in assay [16], in assay [6] and in [7] was inactive. Besides, the call in assay [8], in assay [9], in assay [10], in assay [11], in [12] and in [13] was inactive. In addition, the compound was classed as inactive in [17], in assay [14] and in [15].

For `Brc1ccc(Oc2ccccc2)cc1`, the call in assay [1], in assay [2], in assay [18], in [3], in assay [4] and in assay [16] was inactive. Besides, the outcome in [5], in assay [6], in assay [7], in assay [8], in [9] and in assay [10] was inactive. The call in assay [11], in [13], in assay [17], in assay [14] and in [15] was inactive.

Regarding `CCC12COCN1COC2`, the call in assay [1], in assay [18], in [3], in assay [19], in assay [4] and in assay [16] was inactive. For the same compound, the result in assay [5], in assay [6], in assay [7], in [8], in [9] and in assay [10] was inactive. Moreover, the outcome in assay [11], in [17], in [14] and in assay [15] was inactive.

With `Nc1ccc(Oc2ccc(N)cc2)cc1`, the outcome in assay [1], in assay [18], in assay [3], in assay [4], in assay [16] and in assay [5] was inactive. Moreover, the result in [6], in assay [7], in assay [8], in assay [9], in assay [10] and in assay [11] was inactive. The outcome in [12], in assay [13], in [17], in assay [14] and in assay [15] was inactive.

Regarding `Cc1cccc(N)c1N`, the compound was called inactive in assay [1], in [18], in assay [3], in [19], in assay [4] and in [16]. Further, the outcome in [5], in assay [9], in [20], in assay [10], in assay [11] and in [13] was inactive. Further, the compound was classed as inactive in assay [17], in assay [14] and in assay [15]. Also, the AC50 in assay [19] is 26.8 µM (active); in [7], 10.6 µM (active); in assay [8], 27.8 µM (active); in [12], 54 µM (active).

Consider `O=P(OCCCl)(OCCCl)OCCCl`, for which the call in [1], in assay [18], in assay [3], in assay [19], in [4] and in assay [16] was inactive. For the same compound, the result in assay [5], in assay [7], in assay [8], in assay [9], in [10] and in assay [11] was inactive. Besides, the compound was called inactive in assay [13], in assay [17], in assay [14] and in [15].

These data come from PubChem BioAssay (EPA / NIEHS).
